Calls of active or inactive are those of the source. Rule for the calls: active = hit-call score of the fitted dose curve at least 0.9, where 1 is the maximum; inactive = score below 0.9.

Broadly, the AC50 is the concentration giving half of the maximal activity seen.

Common to all, as to details: mRNA level, 48 h; actives raise or lower the signal
Read-out in assay [1]: ABC Transporter (ABCB11), ABCB11 (gene 8647)
As to the kind of experiment: LTEA_HepaRG_ABCB11: Life Technologies and Expression Analysis (LTEA) Assay for ABC Transporter (ABCB11) using HepaRG (AID 2283463). Summed up:
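HepaRG, 48 h exposure, 8-pt half-log CRC top 100 uM, 0.5% DMSO vehicle, duplicates. Readout: TaqMan qRT-PCR of ABCB11 mRNA, housekeeping-normalized (ACTB/GAPDH/POLR2A). Bidirectional fit vs DMSO baseline.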

Read-out in assay [2]: Broad substrate specificity ATP-binding cassette transporter ABCG2 (Homo sapiens) (UniProt Q9UNQ0)
As to the kind of experiment: LTEA_HepaRG_ABCG2: Life Technologies and Expression Analysis (LTEA) Assay for ABC Transporter (ABCG2) using HepaRG (AID 2283465). Summed up: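 HepaRG, 48 h exposure, 8-pt half-log series from 100 uM, 0.5% DMSO vehicle, duplicates. Readout: ABCG2 transcript by qRT-PCR (Fluidigm array), housekeeping-normalized; bidirectional curve fit relative to DMSO baseline.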

Read-out in assay [3]: ATP-citrate lyase (ACLY), ACLY (gene 47)
Nature of the assay: LTEA_HepaRG_ACLY: Life Technologies and Expression Analysis (LTEA) Assay for ATP-citrate lyase (ACLY) using HepaRG (AID 2283466). Summed up:
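qRT-PCR readout of ACLY transcript after 48 h chemical treatment of HepaRG cells; expression normalized to three housekeeping genes. Eight-point half-log series, highest 100 uM, 0.5% DMSO vehicle. Gain or loss fitted against DMSO baseline.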

Read-out in assay [4]: Peroxisomal acyl-coenzyme A oxidase 1 (ACOX1) gene, ACOX1 (gene 51)
As to the kind of experiment: LTEA_HepaRG_ACOX1: Life Technologies and Expression Analysis (LTEA) Assay for Peroxisomal acyl-coenzyme A oxidase 1 (ACOX1) gene using HepaRG (AID 2283467). Summed up:
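HepaRG, 48 h chemical exposure, 8-pt half-log series from 100 uM top, 0.5% DMSO vehicle, duplicates. Readout: ACOX1 mRNA by Fluidigm qRT-PCR, housekeeping-normalized; bidirectional fit vs DMSO baseline.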

Read-out in assay [5]: Alkaline Phosphatase, Placental (ALPP) gene, ALPP (gene 250)
Nature of the assay: LTEA_HepaRG_ALPP: Life Technologies and Expression Analysis (LTEA) Assay for Alkaline Phosphatase, Placental (ALPP) gene using HepaRG (AID 2283468). An outline of the steps: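 Differentiated human HepaRG cells were plated and cultured 48 h, then exposed in duplicate for 48 h in serum-free induction medium to eight half-log concentrations from 100 uM in 0.5% DMSO. ALPP mRNA was measured by TaqMan qRT-PCR, normalized to ACTB, GAPDH, POLR2A.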

Read-out in assay [6]: Bcl-2 (BAD) gene, BAD (gene 572)
Nature of the assay: LTEA_HepaRG_BAD: Life Technologies and Expression Analysis (LTEA) Assay for Bcl-2 (BAD) gene using HepaRG (AID 2283469). An outline of the steps:
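HepaRG, 48 h exposure, 8-pt half-log curve from 100 uM in 0.5% DMSO, duplicates. Readout: TaqMan qRT-PCR for BAD mRNA, housekeeping-normalised (ACTB/GAPDH/POLR2A); gain or loss fitted against DMSO baseline.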

Read-out in assay [7]: Bcl-2 (BAX) gene, BAX (gene 581)
Nature of the assay: LTEA_HepaRG_BAX: Life Technologies and Expression Analysis (LTEA) Assay for Bcl-2 (BAX) gene using HepaRG (AID 2283470). An outline of the steps: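 Gene expression measured by Fluidigm qRT-PCR with three housekeeping genes for normalisation. HepaRG cells, plated 48 h beforehand, treated 48 h at up to 100 uM (8-point, half-log) in 0.5% DMSO. Bidirectional fitting versus DMSO.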

Read-out in assay [8]: adenosine kinase (ADK) gene, ADK (gene 132)
As to the kind of experiment: LTEA_HepaRG_ADK: Life Technologies and Expression Analysis (LTEA) Assay for adenosine kinase (ADK) gene using HepaRG (AID 2283471). Summed up: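 HepaRG (human liver), 48 h chemical exposure, 8-pt half-log series, top 100 uM, 0.5% DMSO vehicle. Readout: ADK mRNA by qRT-PCR vs housekeeping genes; bidirectional curve fit relative to DMSO baseline.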

Read-out in assay [9]: Alpha-fetoprotein (AFP) gene, AFP (gene 174)
As to the kind of experiment: LTEA_HepaRG_AFP: Life Technologies and Expression Analysis (LTEA) Assay for Alpha-fetoprotein (AFP) gene using HepaRG (AID 2283472). An outline of the steps: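 AFP transcript measured by TaqMan qRT-PCR with three housekeeping genes for normalization, after 48 h chemical treatment of HepaRG cells (top 100 uM, half-log steps, 0.5% DMSO). Gain or loss fitted against vehicle.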

Read-out in the next assay: BCL2L11 (gene 10018)
Nature of the assay: LTEA_HepaRG_BCL2L11: Life Technologies and Expression Analysis (LTEA) Assay for Bcl-2 (BCL2L11) gene using HepaRG (AID 2283473). Summed up:
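Differentiated human HepaRG cells in serum-free induction medium were exposed in duplicate for 48 h to eight concentrations (top 100 uM, half-log steps, 0.5% DMSO). BCL2L11 mRNA was quantified by TaqMan qRT-PCR, normalized to ACTB/GAPDH/POLR2A, bidirectional fit versus DMSO.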

Read-out in assay [10]: Apolipoprotein A-V (APOA5) gene, APOA5 (gene 116519)
Nature of the assay: LTEA_HepaRG_APOA5: Life Technologies and Expression Analysis (LTEA) Assay for Apolipoprotein A-V (APOA5) gene using HepaRG (AID 2283474). An outline of the steps:
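Differentiated human HepaRG cells were exposed in duplicate for 48 h to eight half-log concentrations from 100 uM in 0.5% DMSO. APOA5 mRNA was quantified by TaqMan qRT-PCR, normalized to ACTB, GAPDH and POLR2A, and fitted bidirectionally against DMSO.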

Read-out in assay [11]: Apoptosis regulator Bcl-2 (Homo sapiens) (UniProt P10415)
Nature of the assay: LTEA_HepaRG_BCL2: Life Technologies and Expression Analysis (LTEA) Assay for Bcl-2 gene using HepaRG (AID 2283475). An outline of the steps: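 qRT-PCR of BCL2 transcript, normalized to three housekeeping genes (ACTB, GAPDH, POLR2A), after 48 h chemical exposure of HepaRG cells; concentrations top 100 uM with half-log dilutions, 0.5% DMSO vehicle, duplicates; changes up or down fitted relative to vehicle.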

Read-out in assay [12]: Bcl-2 (BID) gene, BID (gene 637)
Nature of the assay: LTEA_HepaRG_BID: Life Technologies and Expression Analysis (LTEA) Assay for Bcl-2 (BID) gene using HepaRG (AID 2283476). An outline of the steps:
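Duplicate 48 h treatments of HepaRG cells in serum-free induction medium spanned 100 uM downward in half-log steps, 0.5% DMSO. Transcript change quantified by qRT-PCR against three housekeeping genes, fitted up or down versus DMSO.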

Read-out in the next assay: Caspase-3 (Homo sapiens) (UniProt P42574)
Nature of the assay: LTEA_HepaRG_CASP3: Life Technologies and Expression Analysis (LTEA) Assay for cysteine-aspartic acid protease (CASP3) using HepaRG (AID 2283477). An outline of the steps: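 Differentiated human HepaRG cells in serum-free induction medium were exposed 48 h to 8-point half-log concentrations from 100 uM (0.5% DMSO vehicle). CASP3 mRNA was measured by qRT-PCR, normalised to ACTB, GAPDH and POLR2A, with bidirectional fitting against DMSO.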

Read-out in assay [13]: Cytochrome P450 (CYP24A1), CYP24A1 (gene 1591)
As to the kind of experiment: LTEA_HepaRG_CYP24A1: Life Technologies and Expression Analysis (LTEA) Assay for Cytochrome P450 (CYP24A1) using HepaRG (AID 2283478). Summed up:
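Differentiated HepaRG cells, pre-cultured 48 h, were exposed in duplicate for 48 h in serum-free induction medium to 8 half-log concentrations (top 100 uM, 0.5% DMSO). CYP24A1 mRNA was quantified by TaqMan qRT-PCR, normalized to ACTB/GAPDH/POLR2A, fitted bidirectionally versus DMSO.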

Read-out in assay [14]: Cytochrome P450 (CYP1A2), CYP1A2 (gene 1544)
Nature of the assay: LTEA_HepaRG_CYP1A2: Life Technologies and Expression Analysis (LTEA) Assay for Cytochrome P450 (CYP1A2) using HepaRG (AID 2283479). Summed up:
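Differentiated human HepaRG cells in serum-free induction medium were exposed in duplicate for 48 h to 8-point half-log concentrations up to 100 uM in 0.5% DMSO. CYP1A2 mRNA measured by qRT-PCR, normalized to ACTB, GAPDH, POLR2A; bidirectional fit vs DMSO.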

Read-out in assay [15]: Cytochrome P450 (CYP2B6), CYP2B6 (gene 1555)
As to the kind of experiment: LTEA_HepaRG_CYP2B6: Life Technologies and Expression Analysis (LTEA) Assay for Cytochrome P450 (CYP2B6) using HepaRG (AID 2283481). An outline of the steps:
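Differentiated HepaRG cells, serum-free induction medium, exposed 48 h in duplicate to 8-point half-log concentrations from 100 uM in 0.5% DMSO. CYP2B6 mRNA by qRT-PCR, normalized to ACTB, GAPDH, POLR2A; bidirectional fit versus DMSO.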

Read-out in assay [16]: Cytochrome P450 2C19 (Homo sapiens) (UniProt P33261)
As to the kind of experiment: LTEA_HepaRG_CYP2C19: Life Technologies and Expression Analysis (LTEA) Assay for CYP2C19 using HepaRG (AID 2283482). An outline of the steps: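 Differentiated human HepaRG cells were exposed for 48 h in serum-free induction medium to 8 concentrations (top 100 uM, half-log steps, 0.5% DMSO). CYP2C19 mRNA was measured by qRT-PCR, normalized to ACTB/GAPDH/POLR2A, and fitted bidirectionally against DMSO.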

Caspase-3 (Homo sapiens), sequence (P42574 whole entry, looked up): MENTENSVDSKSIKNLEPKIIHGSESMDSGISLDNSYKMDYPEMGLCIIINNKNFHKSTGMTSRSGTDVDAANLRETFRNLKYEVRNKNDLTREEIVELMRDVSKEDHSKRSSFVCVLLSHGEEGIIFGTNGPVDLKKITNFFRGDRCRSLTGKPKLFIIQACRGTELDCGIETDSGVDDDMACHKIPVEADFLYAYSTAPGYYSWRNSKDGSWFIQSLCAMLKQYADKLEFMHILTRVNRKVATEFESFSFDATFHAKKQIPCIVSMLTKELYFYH
Broad substrate specificity ATP-binding cassette transporter ABCG2 (Homo sapiens), sequence (Q9UNQ0 whole entry, looked up): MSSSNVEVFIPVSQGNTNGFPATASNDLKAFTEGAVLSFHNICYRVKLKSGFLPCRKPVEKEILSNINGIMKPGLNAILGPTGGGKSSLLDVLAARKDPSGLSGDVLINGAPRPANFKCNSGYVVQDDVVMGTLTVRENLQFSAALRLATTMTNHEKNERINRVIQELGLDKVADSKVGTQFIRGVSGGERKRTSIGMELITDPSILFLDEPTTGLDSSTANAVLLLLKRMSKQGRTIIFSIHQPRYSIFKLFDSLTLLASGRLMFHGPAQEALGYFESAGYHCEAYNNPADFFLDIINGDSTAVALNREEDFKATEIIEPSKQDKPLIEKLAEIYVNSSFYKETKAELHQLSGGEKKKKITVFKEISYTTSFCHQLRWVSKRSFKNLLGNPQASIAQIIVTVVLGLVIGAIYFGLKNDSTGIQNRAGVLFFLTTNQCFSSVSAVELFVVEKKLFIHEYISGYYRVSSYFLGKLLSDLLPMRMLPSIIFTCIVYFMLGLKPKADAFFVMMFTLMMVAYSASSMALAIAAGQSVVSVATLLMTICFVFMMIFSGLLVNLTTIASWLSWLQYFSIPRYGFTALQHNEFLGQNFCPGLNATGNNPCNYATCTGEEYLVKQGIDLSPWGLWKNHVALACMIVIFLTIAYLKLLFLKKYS
Cytochrome P450 2C19 (Homo sapiens), sequence (P33261 whole entry, looked up): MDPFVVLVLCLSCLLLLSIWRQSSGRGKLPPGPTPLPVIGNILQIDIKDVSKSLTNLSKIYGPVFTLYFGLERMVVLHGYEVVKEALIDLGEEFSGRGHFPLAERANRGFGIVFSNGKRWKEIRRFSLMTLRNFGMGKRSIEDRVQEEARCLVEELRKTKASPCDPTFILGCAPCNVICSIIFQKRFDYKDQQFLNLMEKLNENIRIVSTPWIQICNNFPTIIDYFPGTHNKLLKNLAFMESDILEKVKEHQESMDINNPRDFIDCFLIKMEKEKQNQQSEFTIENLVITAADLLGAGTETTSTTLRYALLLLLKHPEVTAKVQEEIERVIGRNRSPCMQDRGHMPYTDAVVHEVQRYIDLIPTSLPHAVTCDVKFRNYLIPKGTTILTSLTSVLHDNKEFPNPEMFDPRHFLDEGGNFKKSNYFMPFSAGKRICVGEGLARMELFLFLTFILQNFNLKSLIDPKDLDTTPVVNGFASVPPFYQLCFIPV
Apoptosis regulator Bcl-2 (Homo sapiens), sequence (P10415 whole entry, looked up): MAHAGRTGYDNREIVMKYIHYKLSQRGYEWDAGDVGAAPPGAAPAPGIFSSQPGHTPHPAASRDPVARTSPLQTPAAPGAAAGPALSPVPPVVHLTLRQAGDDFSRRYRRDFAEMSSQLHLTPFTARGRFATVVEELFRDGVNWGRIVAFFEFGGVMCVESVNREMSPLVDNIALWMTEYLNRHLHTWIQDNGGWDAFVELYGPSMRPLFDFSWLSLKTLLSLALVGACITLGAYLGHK

For `O=C1CCC(N2C(=O)c3ccccc3C2=O)C(=O)N1` (stereo not given), the call in assay [1], in assay [2], in assay [3], in assay [4], in assay [5] and in assay [6] was inactive. The molecule was classed as inactive (in [7]; in assay [8]; in [9]; with BCL2L11 (gene 10018); in [10]; in assay [11]). Moreover, the molecule was called inactive (in assay [12]; in the assay with Caspase-3 (Homo sapiens); in assay [13]; in assay [14]; in [15]; in assay [16]).

`Fc1ccccc1[C@@H](F)COC1CCC(Nc2ncnc3[nH]ncc23)CC1` (stereo not given in full): the AC50 is 71.1 µM (active) in assay [1]; 34.1 µM (active) in assay [4]; 23.1 µM (active) in assay [5]; 50 µM (active) in [7]; 50 µM (active) in assay [8]; 50 µM (active) in assay [10]. The AC50 is 30.7 µM (active) in assay [11]; 24.9 µM (active) with Caspase-3 (Homo sapiens); 29.1 µM (active) in [14]; 30.9 µM (active) in assay [15]; 67.9 µM (active) in [16]. The molecule was classed as inactive (in [2]; in assay [3]; in assay [6]; with BCL2L11 (gene 10018); in assay [12]; in assay [13]).

Take `O=C(OC[C@H]1O[C@@H](OC(=O)c2cc(O)c(O)c(OC(=O)c3cc(O)c(O)c(O)c3)c2)[C@H](OC(=O)c2cc(O)c(O)c(OC(=O)c3cc(O)c(O)c(O)c3)c2)[C@@H](OC(=O)c2cc(O)c(O)c(OC(=O)c3cc(O)c(O)c(O)c3)c2)[C@@H]1OC(=O)c1cc(O)c(O)c(OC(=O)c2cc(O)c(O)c(O)c2)c1)c1cc(O)c(O)c(OC(=O)c2cc(O)c(O)c(O)c2)c1`: the AC50 was 7.96 µM (active) in [1]; 8.88 µM (active) in assay [2]; 3.31 µM (active) in assay [5]; 8.86 µM (active) in assay [9]; 15.2 µM (active) with BCL2L11 (gene 10018); 6.96 µM (active) in assay [10]. Further, the AC50 was 28.4 µM (active) in assay [11], 7.63 µM (active) in assay [12], 10.2 µM (active) in [15] and 15.2 µM (active) in [16]. In addition, the molecule was called inactive (in assay [3]; in assay [4]; in assay [6]; in [7]; in assay [8]; with Caspase-3 (Homo sapiens)). The molecule was called inactive in assay [13] and in assay [14].

`CN(C)c1ccc(Cc2ccc(N(C)C)cc2)cc1`: the outcome in assay [1], in [2], in assay [3], in assay [4], in assay [6] and in [7] was inactive. The result (in assay [8]; with BCL2L11 (gene 10018); in assay [11]; in assay [12]; in assay [13]) was inactive. Besides, the AC50 in assay [5] was 61.6 µM (active); in assay [10], 76.1 µM (active); with Caspase-3 (Homo sapiens), 50 µM (active); in assay [14], 13 µM (active); in assay [15] it was 1.6 µM (active); in assay [16], 12.5 µM (active).

The values above are taken from PubChem BioAssay (EPA / NIEHS).
